PostGolgi ctrl = yeast control strain growth, post-Golgi counter-screen; efflux-deficient yeast background strain, growth absorbance A615, 16 h; inhibition, % at 10 µM; 98,000 compounds, 5% hits; AID 738
Cav32 inh = human Cav3.2 channel inhibition, primary screen. Cav3.2-expressing cells, Fluo-4 calcium fluorescence FDSS; active compounds read low. B-score at 10 µM. 100,000 compounds, 4% hits. AID 449739;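 active = single-dose well whose peak fluorescence ratio is a statistical outlier from its plate by either plate-standardised score or position-corrected B-score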
hDAT+cocaine = modulates human dopamine transporter uptake under cocaine | AID 449768 | LLC-PK1 hDAT cells, [14C]-dopamine uptake with cocaine IC80; actives deviate in either direction | B-score at 10 µM | 110,000 compounds, 1.3% hits | Q01959;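 active = Z score or B-score, a plate-position-corrected score, falls beyond the plate's 99.7% confidence bounds, in either direction; inactive = both scores lie inside the 99.7% bounds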;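 also: scored against the spread of the other compound wells on the same plate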
Target sequence (Q01959 whole entry, looked up): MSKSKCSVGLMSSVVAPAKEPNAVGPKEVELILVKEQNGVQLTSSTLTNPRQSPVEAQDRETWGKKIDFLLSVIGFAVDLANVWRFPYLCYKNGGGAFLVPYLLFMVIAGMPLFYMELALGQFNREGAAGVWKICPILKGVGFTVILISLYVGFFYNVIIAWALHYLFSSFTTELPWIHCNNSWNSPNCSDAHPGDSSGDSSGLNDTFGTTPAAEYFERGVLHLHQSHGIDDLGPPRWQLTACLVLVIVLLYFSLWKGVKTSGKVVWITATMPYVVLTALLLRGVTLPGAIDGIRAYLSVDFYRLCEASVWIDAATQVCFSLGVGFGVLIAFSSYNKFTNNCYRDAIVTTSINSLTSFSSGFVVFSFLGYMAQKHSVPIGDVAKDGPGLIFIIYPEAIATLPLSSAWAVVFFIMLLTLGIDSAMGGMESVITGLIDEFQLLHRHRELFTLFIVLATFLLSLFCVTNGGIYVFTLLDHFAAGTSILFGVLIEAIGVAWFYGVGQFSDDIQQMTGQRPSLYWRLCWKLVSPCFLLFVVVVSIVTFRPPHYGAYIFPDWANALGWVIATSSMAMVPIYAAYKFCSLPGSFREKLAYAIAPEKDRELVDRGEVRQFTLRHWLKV
PLAP act = activators of human placental alkaline phosphatase | P05187 | purified PLAP enzyme, luminescent substrate read-out; active compounds read high | activation fold at 20 µM | 96,000 compounds, 1.2% hits; in the data active = activation fold above about 2
PostGolgi yeast = growth inhibition of a yeast mutant, post-Golgi transport screen; post-Golgi transport phenotypic cell assay; inhibition, % at 10 µM; 98,000 compounds, 0.9% hits;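 also: yeast cells grown in 1536-well plates; yeast grown about 18 h at 30C before absorbance read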
D1 mod = allosterically modulates the human D1 dopamine receptor. P21728. HEK293 D1, CRE-luciferase, dopamine EC30 potentiation; actives deviate in either direction. B-score at 10 µM. 58,000 compounds, 5.9% hits;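 active = luminescence count or its row- and column-corrected plate score outside the 99.7% band of the plate's sample wells, on either side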
The depositor's hits bear a star; x = not tested or not shown. Shown are actives, neighbours in structure and some others; about 12% of the full set was active somewhere. Rule as the data show it, unless noted: active = inhibition above about 30%; inactive = the rest.

SMILES	PostGolgi ctrl	Cav32 inh	hDAT+cocaine	PLAP act	PostGolgi yeast	D1 mod
COc1ccc(C2Oc3ccccc3C3=C2C(c2cccs2)n2ncnc2N3)cc1 (stereo not drawn)	19.0	-7.06*	1.17	1.6	-14.3	x
N#Cc1c(NC(=O)CSc2ccccn2)oc(-c2ccccc2)c1-c1ccccc1	23.1	-6.43*	-0.357	1.4	-7.8	x
CC1(C)CC(=O)c2c(nc(SCC(=O)Nc3nsc(-c4ccccc4)n3)c(C#N)c2-c2ccccc2)C1	1.2	-2.36*	-0.204	1	1.4	x
O=C(ONc1ccc(N=NC(=O)c2ccccc2O)cc1)c1ccccc1	0.7	-4.51*	0.0105	1	13.4	x
COC(=O)c1ccccc1NC(=O)c1ccc(COc2cccc3ccccc23)o1	8.6	-1.09	0.238	1.3	-0.3	x
Cc1ccc(OCC(=O)N2CCN(c3nnc(-c4ccccc4)c4ccccc34)CC2)cc1	27.7	-9.65*	3.04*	1.5	-7.8	x
O=C(CN1C(=O)c2ccccc2C1=O)Nc1cccc2cccnc12	29.4	-10.8*	-0.0316	0.8	-5.0	-0.0272
CCc1ccc(NC(=O)c2ccc3nc(N)sc3c2)cc1	1.0	-2.06	0.212	0.8	14.7	x
Cc1cccc(OCCCC(=O)Nc2ccc(N3CCOCC3)cc2)c1	-1.4	-0.51	0.0878	1	1.9	-0.0384
CC(C)CCC1CC(CSC(=N)N)OC1=O (stereo not drawn)	-0.3	0.192	0.312	1.1	14.2	x
CCCNC(=O)NC(=O)CSc1nnc(-c2ccncc2)n1CC	-2.0	0.519	0.344	1.4	0.6	-0.184
c1csc(CNCCCN2CCOCC2)c1	31.2*	-0.595	-0.221	1.1	-3.0	x
Cc1cc(C(=O)CSc2nc3ccc(Cl)cc3[nH]2)c(C)n1C	84.4*	0.402	0.895	2.1*	55.2*	-0.0167
Clc1ncnc2scc(C3COc4ccccc4O3)c12 (stereo not drawn)	x	-2.34	-0.736	x	x	x
COc1ccccc1NC(=O)N1CCc2[nH]c3ccc(F)cc3c2C1	5.3	-4.23*	0.161	1	0.6	0.0624
COc1cc([N+](=O)[O-])ccc1NC(=O)CCCOc1cccc(C)c1	16.9	-3.41*	-0.17	0.9	-11.2	x
Clc1ccc(OCc2nn3c(C4CCCCC4)nnc3s2)c(Cl)c1	38.7*	-0.13	0.0244	1.1	0.8	1.41
Cc1ccc2[nH]cc(CCNC(=O)c3cccnc3)c2c1	7.4	0.304	0.0144	0.8	0.2	x
Cc1cc(C)cc(NC(=S)NC(=O)CCN2C(=O)c3ccccc3C2=O)c1	91.6*	-0.098	-1.59	0.9	87.5*	x
Cc1cc2ccccc2c(=O)n1CC(=O)NCC(=O)N(C)C1CCCCC1	-4.5	1.27	0.303	0.9	-4.3	x
O=C(Nc1ccc2oc(-c3ccccc3Cl)nc2c1)c1ncn[nH]1	1.1	0.891	-0.358	2*	-0.8	-3.29
Cc1nc2ccc(F)cc2cc1C(=O)NC(C)C	-8.4	-0.558	0.735	0.8	-3.5	-0.0305
Cc1ccc(C)c(N(CC(=O)NC2CCCC2)C(=O)CCCC(=O)Nc2ccccn2)c1	24.5	-0.841	0.728	1.8	1.5	0.338
CCCCNC1C(CC)C(CCC)C(C#N)(C#N)C1(C#N)C#N (stereo not drawn)	18.7	0.0419	-0.178	1.7	-5.7	-0.0806
COc1ccc(C2CN=NC23CCCc2ccccc2C3=O)cc1 (stereo not drawn)	21.4	-4.18*	x	1	2.1	x
SMILES	PostGolgi ctrl	Cav32 inh	hDAT+cocaine	PLAP act	PostGolgi yeast	D1 mod
O=C(Nc1ccc(N2CCCCC2)c(Cl)c1)c1ccc(N2CCOCC2)c([N+](=O)[O-])c1	1.1	-2.1	0.325	1.4	0.0	x
COc1ccc(C)cc1NC(=O)CN1CCN(S(=O)(=O)c2ccc(F)cc2)CC1	31.4*	2.29	-0.164	0.9	1.6	-0.446
CCC(C)NC(=O)C(NS(=O)(=O)c1ccc2c(c1)c(=O)n(C)c(=O)n2C)c1ccccc1 (stereo not drawn)	9.8	x	0.19	1	0.0	-5.57*
CCOc1ccc(CCn2c(-c3ccco3)nc3ccccc3c2=O)cc1OCC	20.7	x	-0.0665	1.1	13.1	x
COc1cccc(-c2[nH]nc3c2C(c2ccoc2)C(C#N)=C(N)O3)c1 (stereo not drawn)	9.0	0.0802	0.103	1.1	4.0	x
N#CC1=C(N)Oc2c(oc(CO)cc2=O)C12C(=O)Nc1ccc(Cl)cc12 (stereo not drawn)	3.0	-0.457	-1.42	1.2	-2.2	-0.234
O=C(NCc1ccc(F)cc1)N[C@@H](Cc1ccccc1)C(=O)O	14.8	-0.0934	-1.13	1.1	5.5	-0.652
CCn1c(CNc2ccc(C(=O)O)cc2)nc2ccccc21	10.8	0.779	0.692	1.1	39.0*	x
CCCCCCn1c2c(c(=N)c3c1CCC3)CCC2	17.2	-1.51	-0.497	0.8	-5.9	-2.12
CSc1nc2ccc(NC(=O)C3CC(=O)N(Cc4ccccc4)C3)cc2s1 (stereo not drawn)	12.5	-2.19	-0.699	1.5	-6.5	x
CCC(C)N1CC(C(=O)NC2CCCCC2)CC1=O (stereo not drawn)	32.7*	1.09	-1.51	1	3.1	0.671
CN(C)C=Nc1nonc1-c1ncn[nH]1	-1.4	0.249	-1.01	1.1	-0.3	-0.534
CC/C(=C\C1CCCCC1)C(NP(=O)(c1ccccc1)c1ccccc1)c1ccccc1 (stereo not drawn)	x	-1.28	-0.0362	x	x	x
O=C(/C=C/c1ccccc1)N/C(=C/c1ccccc1)C(=O)N1CCCCC1	2.7	-5.61*	1.18	1.1	4.0	x
O=C(NCCOc1ccccc1)C1CCCN1C(=O)c1cccs1 (stereo not drawn)	33.6*	0.378	-1.28	x	2.4	0.327
Clc1ccc(CSc2nnc(Cn3cnc4ccccc43)o2)cc1	26.9	-4.71*	-0.019	1.5	10.1	-0.103
O=C(C1CCC(=O)N1Cc1ccccc1Cl)N1CCN(c2cccc(Cl)c2)CC1 (stereo not drawn)	4.3	-2.45	1.35	1.5	12.5	-0.518
Cc1cc(F)ccc1NCc1ccncc1	8.5	-0.0373	-0.0361	0.9	-0.3	x
COc1ccc(C(=O)NC(=O)Nc2cc(C)ccn2)cc1	-9.6	-0.0706	-1.49	0.9	5.5	-5.98*
CCO[C@H]1OC(C(=O)Nc2ccccc2)=C[C@@H](c2ccc(C(F)(F)F)cc2)[C@@H]1CCCO	x	-2.05	0.0629	x	x	x
COC(=O)c1sc2nc(-c3ccco3)ccc2c1N	-0.5	-0.797	0.329	1	16.9	-3.19*
CC(C)(C)C(=O)C(Cc1ccccc1Cl)n1cncn1 (stereo not drawn)	93.6*	0.307	-0.753	1.3	99.4*	x
COc1ccc(NC(=O)CSc2nnc(-c3cccs3)n2-c2ccccc2)cc1	3.2	0.521	-1.02	0.8	-3.5	0.38
